Source: PubChem (NMMLSC)
In the library only some 1.2% were active in any assay of this set; here they are far more common.
RGS8-Gao: RGS8-Galphao binding modulators, primary screen, biochemical, multiplexed bead flow cytometry | actives lie on both sides | response (percent of control binding), % at 10 µM | hit rate 0.34% among 220,000 | AID 1423, 2008; in the data active means response below about 60% or above about 140%; inactive means in between;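 further: Galphao activated as the GDP aluminium fluoride complex binding bead-coupled RGS8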
RGS16-Gao HTS: modulators of RGS16 binding to Galphao, primary screen, biochemical, human proteins, multiplexed bead flow cytometry | Regulator of G-protein signaling 16 (Homo sapiens) + Guanine nucleotide-binding protein … | bead-based flow cytometry RGS16-Galphao binding, fluorescence; actives lie on both sides | binding response (% of control), % at 10 µM | hit rate 0.38% among 220,000 | AID 1441, 2008;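 further: Galphao activated by GDP with aluminum fluoride before binding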
Target sequence (O15492 whole entry, looked up): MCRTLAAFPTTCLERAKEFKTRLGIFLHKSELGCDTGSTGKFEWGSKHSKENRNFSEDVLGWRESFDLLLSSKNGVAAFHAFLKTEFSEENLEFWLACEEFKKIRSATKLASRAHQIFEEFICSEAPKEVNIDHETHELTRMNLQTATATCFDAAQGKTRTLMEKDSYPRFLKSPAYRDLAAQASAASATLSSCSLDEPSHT
Target sequence (P09471 whole entry, looked up): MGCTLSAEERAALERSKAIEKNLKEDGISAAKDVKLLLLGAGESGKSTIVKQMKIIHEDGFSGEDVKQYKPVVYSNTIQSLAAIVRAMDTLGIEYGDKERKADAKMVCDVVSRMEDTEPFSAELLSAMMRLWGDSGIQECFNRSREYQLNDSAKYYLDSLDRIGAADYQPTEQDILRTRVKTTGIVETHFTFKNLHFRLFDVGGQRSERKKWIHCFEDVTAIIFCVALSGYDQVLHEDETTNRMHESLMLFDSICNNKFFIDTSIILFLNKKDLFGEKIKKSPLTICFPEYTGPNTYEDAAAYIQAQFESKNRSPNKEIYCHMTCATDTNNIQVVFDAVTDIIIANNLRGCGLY
RGS7-Gao reg: RGS7-Galphao binding modulators, primary screen, biochemical, multiplexed bead flow cytometry; Guanine nucleotide-binding protein G(o) subunit alpha (Homo sapiens), P09471; actives lie on both sides; binding response (% of control), % at 10 µM; hit rate 0.35% among 220,000; AID 1439, 2008; in the data active means binding response below about 49% or above about 150%;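 further: fluorescent Galphao held in activated GDP-AlF4 state binding bead-coupled RGS7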
RGS4-Gao reg: modulators of RGS4 binding to Galphao, primary screen, biochemical, multiplexed bead flow cytometry. AID 1415, 2008. hit rate 0.33% among 220,000. binding response (% of control), % at 10 µM. actives lie on both sides. Guanine nucleotide-binding protein G(o) subunit alpha (Homo sapiens), P09471; in the data active means binding response below about 49% or above about 150%; inactive means in between;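 further: fluorescent Galphao activated with aluminum fluoride binding bead-coupled RGS4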
GSH bead fluor: compound fluorescence on glutathione beads, profiling panel, artefact control, biophysical, 488/530 nm, flow cytometry; fluorescence (KMESF) at 10 µM; GSH beads flow cytometry, compound fluorescence 488/530 nm; stronger effect = higher value; hit rate 0.25% among 190,000; AID 1776, 2009; in the data active means fluorescence above about 89;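 further: glutathione beads carrying GST-tagged Bcl family fusion proteins plus one bare bead set; values are compound well signal with DMSO vehicle wells as background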
Avidin bead fluor: green autofluorescence of compounds with avidin beads – biophysical, 488/530 nm, flow cytometry, artefact control, profiling panel; compound fluorescence 488/530 nm; stronger effect = higher value; fluorescence (KMESF) at 10 µM; hit rate 0.38% among 220,000; in the data active means fluorescence above about 47
RGS4-Gao HTS: modulators of RGS–Galpha-o binding, primary screen, biochemical, multiplexed beads, flow cytometry, RGS4/7/8/16/19. shares compounds with RGS16-Gao HTS. hit rate 99% among 1,600. RGS4–Galpha-o binding response, % at 10 µM. multiplexed bead flow cytometry;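 further: fluorescently labeled Galpha-o bound to GDP with aluminium fluoride binding biotinylated RGS beads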
Avidin counter: disruption of biotin probe capture by avidin, counter-screen for RGS protein interaction modulators, biochemical, flow cytometry, bead-based; shares compounds with RGS16-Gao HTS; 1,700 tested, under 10 active; streptavidin beads, fluorescein-biotin binding; AID 1783, 2009; inhibition, % at 10 µM;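 active means inhibition above 50%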;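 further: median green fluorescence of gated singlet beads compared with DMSO control wells; 0% = DMSO wells and 100% = complete loss of bead fluorescence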
RGS8-Gao confirm: RGS8-Galphao binding modulators, confirmation, biochemical, multiplexed bead flow cytometry, single concentration | shares compounds with RGS16-Gao HTS | bead-based flow cytometry RGS8-Galphao binding, fluorescence; actives lie on both sides | binding response (% of control), % at 10 µM | hit rate 3% among 1,700 | AID 1836, 2009; in the data active means binding response below about 72% or above about 130%; inactive means in between;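 further: Galphao activated as GDP AlF4 complex before binding bead RGS8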
RGS7-Gao confirm: RGS7-Galphao binding modulators, confirmation, biochemical, multiplexed bead flow cytometry, single concentration. shares compounds with RGS16-Gao HTS. bead-based flow cytometry RGS7-Galphao binding; actives lie on both sides. response (percent of control binding), % at 10 µM. hit rate 7.8% among 1,700. AID 1837, 2009; in the data active means response below about 75% or above about 130%; inactive means in between;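 further: fluorescent Galphao activated with GDP and aluminum fluoride binding bead-coupled RGS7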
RGS16-Gao conf: modulators of RGS16-Galphao protein binding, confirmation, biochemical, single concentration, multiplexed bead flow cytometry | shares compounds with RGS16-Gao HTS | bead-based flow cytometry; actives lie on both sides | response (% of control binding), % at 10 µM | hit rate 4% among 1,700; in the data active means response below about 74% or above about 130%; inactive means in between;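 further: Galphao activated as the GDP aluminium fluoride complex binding bead-coupled RGS16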
RGS4-Gao single: modulators of RGS4-Galphao protein binding, confirmation, biochemical, single concentration, multiplexed bead flow cytometry. actives lie on both sides. binding response (% of control), % at 10 µM. hit rate 4% among 1,700. AID 1840, 2009. shares compounds with RGS16-Gao HTS; in the data active means binding response below about 74% or above about 130%; inactive means in between
RGS19-Gao conf: regulators of RGS19-Galphao binding, confirmation, biochemical, single point, multiplexed bead flow cytometry; shares compounds with RGS16-Gao HTS; bead-based flow cytometry RGS19-Galphao binding; actives lie on both sides; AID 1841, 2009; response (percent of control binding), % at 10 µM; hit rate 5% among 1,700; in the data active means response below about 50% or above about 160%; inactive means in between;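 further: 100% = no compound control and 0% = blank background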
* = called active by the depositor; x = no result shown; [ ] = another dose, or the depositor's remark. Unless noted, how the calls were made is not given here.

SMILES | RGS8-Gao | RGS16-Gao HTS | RGS7-Gao reg | RGS4-Gao reg | GSH bead fluor | Avidin bead fluor | RGS4-Gao HTS | Avidin counter | RGS8-Gao confirm | RGS7-Gao confirm | RGS16-Gao conf | RGS4-Gao single | RGS19-Gao conf
COC(=O)c1ccc(Nc2nc(C)cc(C)n2)cc1 | 99 | 100 | 102 | 97 | 14 | 42 | x | x | x | x | x | x | x
O=C(c1cnsn1)N1CCN(c2ccccc2)CC1 | 81 | 102 | 248*[activator] | 118 | 23 | 163* | 118* | 0 | 102 | 100 | 99 | 99 | 94
CC(C)C(=O)N(Cc1ccccc1)c1ccccn1 | 113 | 244*[activator] | 208*[activator] | 251*[activator] | 38 | 116* | x | -2 | 102 | 98 | 100 | 100 | 100
CCOC(=O)c1cccc(NC(=O)CSc2nc3ccccc3c(=O)n2CCOC)c1 | 9.5* | -10 | 13* | 23* | 24 | 0 | x | 2 | 109 | 111 | 108 | 109 | 97
CC1CCCC(NC(=O)CCCn2c(=O)[nH]c3cc(Cl)ccc3c2=O)C1C (stereo unspecified) | 110 | 204*[activator] | 176*[activator] | 212*[activator] | 36 | 100* | x | 1 | 105 | 102 | 105 | 104 | 107
Cc1c(O)c2c3c(cccc3c1O)C(=O)N(c1ccccc1)C2=O | 143*[activator] | 120 | 161*[activator] | 164*[activator] | 13 | 2 | x | -1 | 95 | 92 | 93 | 93 | 92
CC(C)(C)C(=O)Nc1nc(C2CCCN2S(=O)(=O)c2ccc(Cl)cc2)cs1 (stereo unspecified) | 104 | 101 | 103 | 101 | 60 | 6 | x | x | x | x | x | x | x
CC(=O)Nc1ccc(S(=O)(=O)NCC(=O)OCC(=O)N2CCN(c3ccccc3)CC2)cc1 | 71 | 21* | 79 | 82 | 12 | 1 | 82* | -2 | 98 | 89 | 95 | 94 | 82
COc1cc(C(=O)Nc2ccc(-n3cnnn3)c(C)c2)cc(OC)c1OC | 41* | 24* | 28* | 25* | 20 | 1 | x | 0 | 108 | 106 | 117 | 105 | 121
Cn1c(=O)c2c(nc(OCC3COC(C)(C)O3)n2Cc2ccccc2F)n(C)c1=O (stereo unspecified) | 145*[activator] | 161 | 164*[activator] | 165*[activator] | 31 | 12 | x | 0 | 102 | 97 | 99 | 95 | 91
